PubChem BioAssay
The source made the active and inactive calls.

Key:
[1] = system: PRMT1 (protein arginine N-methyltransferase 1); assay: PRMT1 binders on small-molecule microarrays, primary screen, biochemical, small-molecule microarray, 635 nm fluorescence (AID 1088); settings: small-molecule microarray binding, higher = more signal;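 further: binding of Prmt1 protein to compounds spotted on small-molecule microarray slides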
[2] = yeast growth modulation, basal conditions, primary screen, YJM789 clinical isolate, OD600, 24 h (AID 1089);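 further: growth of clinical yeast isolate S. cerevisiae YJM 789 seeded 1000 cells per well; test concentration not given here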; settings: S. cerevisiae YJM789 growth, higher = more signal, called active from +8 up or from −8 down
[3] = fission yeast growth modulation, primary screen, strain 972, OD600, 24 h, no modulator (AID 1090);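 further: basal condition with compound alone and no growth modifier present; test concentration not given here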; settings: S. pombe 972 growth, higher = more signal, called active from +8 up or from −8 down
[4] = S. cerevisiae growth modulation with rapamycin, primary screen, strain BY4716, OD600, 96 h (AID 1091); settings: higher = more signal, called active from +8 up or from −8 down; further: test concentration not given here
[5] = target: Torsin-1A-interacting protein 2 (Homo sapiens) (UniProt Q8NFQ8); assay: LULL1 binders on small-molecule microarray, primary screen, cell lysate, human LULL1 lysate, 635/667 nm fluorescence (AID 1092); settings: hLULL1 lysate binding, 635 nm fluorescence, higher = more signal;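 further: probe is lysate of COS7 cells overexpressing human LULL1; score merges per-feature 667 nm fluorescence with signal-to-noise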
Chain of Torsin-1A-interacting protein 2 (Homo sapiens) (Q8NFQ8 whole entry, looked up): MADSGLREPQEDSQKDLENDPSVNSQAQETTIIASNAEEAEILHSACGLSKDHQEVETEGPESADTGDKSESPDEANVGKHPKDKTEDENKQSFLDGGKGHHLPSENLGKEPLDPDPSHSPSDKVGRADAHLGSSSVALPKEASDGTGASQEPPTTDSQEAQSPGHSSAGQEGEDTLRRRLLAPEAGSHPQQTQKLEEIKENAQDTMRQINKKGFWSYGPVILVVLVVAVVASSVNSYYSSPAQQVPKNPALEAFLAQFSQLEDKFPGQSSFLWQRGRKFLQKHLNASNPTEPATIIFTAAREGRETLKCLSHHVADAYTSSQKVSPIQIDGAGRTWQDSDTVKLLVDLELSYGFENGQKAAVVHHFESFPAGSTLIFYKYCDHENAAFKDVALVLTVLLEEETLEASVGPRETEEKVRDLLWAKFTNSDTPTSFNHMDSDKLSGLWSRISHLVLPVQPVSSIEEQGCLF

[6] = E. coli growth modulation, two-sided OD650, primary screen, E. coli filamentation project, strain DRC41, 24 h (AID 1093); settings: OD650, 24 h, higher = more signal, called active from +8 up or from −8 down;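 further: MC1000 strain lacking acrAB efflux and sulA so SOS filamentation is blocked; test concentration not given here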
[7] = small-molecule microarray binders of probe aLefty2, primary screen, biochemical, biotinylated probe, 635/667 nm fluorescence (AID 1094); settings: higher = more signal;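 further: score merges spot fluorescence near 667 nm with spot signal-to-noise ratio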
[8] = system: Noggin (protein binding on small-molecule microarray); assay: Noggin binders on small-molecule microarray, primary screen, biochemical, 635/667 nm fluorescence (AID 1095); settings: 635 nm fluorescence, higher = more signal;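 further: score merges 667 nm feature fluorescence with signal to noise over triplicate slides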
[9] = target: Neurogenic locus notch homolog protein 3 (Homo sapiens) (UniProt Q9UM47); assay: NOTCH3 binders on small-molecule microarray, primary screen, biochemical, 635/667 nm fluorescence (AID 1096); settings: NOTCH3 binding, 635 nm fluorescence, higher = more signal
Chain of Neurogenic locus notch homolog protein 3 (Homo sapiens) (Q9UM47 whole entry, looked up): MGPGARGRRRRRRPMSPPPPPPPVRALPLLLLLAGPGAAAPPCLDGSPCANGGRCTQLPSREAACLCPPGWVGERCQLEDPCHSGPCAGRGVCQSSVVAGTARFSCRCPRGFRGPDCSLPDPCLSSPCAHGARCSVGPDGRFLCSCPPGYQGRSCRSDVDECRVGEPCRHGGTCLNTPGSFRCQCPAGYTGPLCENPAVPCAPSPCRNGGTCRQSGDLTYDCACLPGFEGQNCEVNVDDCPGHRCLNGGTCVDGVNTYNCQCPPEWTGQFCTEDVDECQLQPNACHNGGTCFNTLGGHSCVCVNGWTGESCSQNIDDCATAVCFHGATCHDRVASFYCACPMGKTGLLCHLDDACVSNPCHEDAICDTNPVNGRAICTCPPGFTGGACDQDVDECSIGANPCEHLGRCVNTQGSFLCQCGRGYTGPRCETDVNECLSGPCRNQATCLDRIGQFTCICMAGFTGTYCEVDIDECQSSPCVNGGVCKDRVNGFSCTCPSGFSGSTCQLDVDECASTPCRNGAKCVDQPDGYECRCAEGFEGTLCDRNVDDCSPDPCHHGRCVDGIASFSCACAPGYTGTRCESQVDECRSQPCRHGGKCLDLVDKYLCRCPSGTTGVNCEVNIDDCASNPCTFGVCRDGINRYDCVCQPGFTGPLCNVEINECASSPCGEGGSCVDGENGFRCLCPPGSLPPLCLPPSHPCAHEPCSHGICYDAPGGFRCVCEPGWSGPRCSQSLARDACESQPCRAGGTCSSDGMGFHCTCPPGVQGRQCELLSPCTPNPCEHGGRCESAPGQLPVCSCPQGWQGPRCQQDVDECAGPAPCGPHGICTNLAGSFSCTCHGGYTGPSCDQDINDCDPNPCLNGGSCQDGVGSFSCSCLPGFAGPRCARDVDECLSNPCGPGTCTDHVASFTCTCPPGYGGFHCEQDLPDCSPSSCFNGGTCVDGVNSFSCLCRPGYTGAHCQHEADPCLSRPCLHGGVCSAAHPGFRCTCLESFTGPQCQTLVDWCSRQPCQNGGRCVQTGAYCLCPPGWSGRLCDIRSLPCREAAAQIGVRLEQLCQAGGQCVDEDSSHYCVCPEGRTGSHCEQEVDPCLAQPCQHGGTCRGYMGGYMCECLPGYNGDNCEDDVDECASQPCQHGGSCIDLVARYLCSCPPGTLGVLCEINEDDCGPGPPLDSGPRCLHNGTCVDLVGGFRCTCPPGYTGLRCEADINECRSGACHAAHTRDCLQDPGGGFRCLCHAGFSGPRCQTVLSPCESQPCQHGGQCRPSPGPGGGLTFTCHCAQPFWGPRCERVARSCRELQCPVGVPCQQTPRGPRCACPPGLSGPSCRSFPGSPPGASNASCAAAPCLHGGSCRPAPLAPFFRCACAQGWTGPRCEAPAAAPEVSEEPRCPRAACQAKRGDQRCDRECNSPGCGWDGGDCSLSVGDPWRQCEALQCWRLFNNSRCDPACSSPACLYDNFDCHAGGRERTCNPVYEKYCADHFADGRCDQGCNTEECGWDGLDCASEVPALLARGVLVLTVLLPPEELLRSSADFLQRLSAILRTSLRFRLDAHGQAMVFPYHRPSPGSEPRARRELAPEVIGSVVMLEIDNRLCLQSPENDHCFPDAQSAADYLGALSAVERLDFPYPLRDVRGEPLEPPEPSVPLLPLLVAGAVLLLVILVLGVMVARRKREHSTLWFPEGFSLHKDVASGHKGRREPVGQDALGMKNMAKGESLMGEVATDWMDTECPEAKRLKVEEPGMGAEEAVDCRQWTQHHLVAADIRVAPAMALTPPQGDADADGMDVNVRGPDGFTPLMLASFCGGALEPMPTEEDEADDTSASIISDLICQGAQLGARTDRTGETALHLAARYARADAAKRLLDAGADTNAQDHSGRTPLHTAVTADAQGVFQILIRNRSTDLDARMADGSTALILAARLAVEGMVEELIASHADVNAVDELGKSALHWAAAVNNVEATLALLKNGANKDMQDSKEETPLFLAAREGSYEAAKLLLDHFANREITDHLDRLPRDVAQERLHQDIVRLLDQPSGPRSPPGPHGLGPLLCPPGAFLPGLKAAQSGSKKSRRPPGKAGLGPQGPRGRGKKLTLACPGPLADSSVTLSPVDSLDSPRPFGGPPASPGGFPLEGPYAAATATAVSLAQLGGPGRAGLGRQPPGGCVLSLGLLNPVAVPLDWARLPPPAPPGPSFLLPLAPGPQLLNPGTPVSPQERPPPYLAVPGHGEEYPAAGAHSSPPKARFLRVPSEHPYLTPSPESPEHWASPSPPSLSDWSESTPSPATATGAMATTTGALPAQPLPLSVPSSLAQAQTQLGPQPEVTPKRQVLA

[10] = small-molecule microarray binders of probe aEGFR, primary screen, biochemical, biotinylated probe, 635/667 nm fluorescence (AID 1097); settings: higher = more signal;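 further: probe is a biotinylated anti-EGFR antibody binding compounds printed on slides; score combines fluorescence near 667 nm and signal to noise of each spot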
[11] = system: Plasmodium falciparum Sir2 (PF13_0152, Sir2A); assay: pfSir2 binders on small-molecule microarrays, primary screen, biochemical, small-molecule microarray, 635 nm fluorescence (AID 1098); settings: small-molecule microarray binding, fluorescence 635 nm; higher = more signal;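 further: score merges spot fluorescence intensity with its signal-to-noise ratio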
[12] = small-molecule microarray binders of probe aDKK1, primary screen, biochemical, biotinylated probe, 635/667 nm fluorescence (AID 1099); settings: higher = more signal;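 further: score merges 667nm spot fluorescence with signal to noise across triplicate slides; reference of the scale not given here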
[13] = small-molecule microarray binders of probe aCHRDL2, primary screen, biochemical, biotinylated probe, 635/667 nm fluorescence (AID 1100); settings: higher = more signal
[14] = splicing luciferase reporter signal modulators, primary screen, spliceosome inhibition project, cell-based, HEK293, splice +/- reporter (AID 1101); settings: luminescence, 24 h, higher = more signal, called active from +8 up or from −8 down;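 further: HEK293 cells carrying a splicing-competent luciferase reporter gene; test concentration not given here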
[15] = target: Fibroblast growth factor 10 (Homo sapiens) (UniProt O15520); assay: FGF10 binders on small-molecule microarrays, primary screen, biochemical, small-molecule microarray, 635 nm fluorescence (AID 1102); settings: FGF10 binding, fluorescence 635 nm, higher = more signal
Chain of Fibroblast growth factor 10 (Homo sapiens) (O15520 whole entry, looked up): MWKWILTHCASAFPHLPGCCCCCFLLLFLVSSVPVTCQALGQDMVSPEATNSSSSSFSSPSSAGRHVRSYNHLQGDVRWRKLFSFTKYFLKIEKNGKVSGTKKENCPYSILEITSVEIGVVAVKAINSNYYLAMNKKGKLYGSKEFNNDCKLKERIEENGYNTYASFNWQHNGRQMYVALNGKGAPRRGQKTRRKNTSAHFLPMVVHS

[16] = system: glycogen synthase kinase-3 (GSK3A per assay name; protocol says GSK3B); assay: GSK3 binders on small-molecule microarrays, primary screen, biochemical, small-molecule microarray, 635 nm fluorescence, GSK3A (AID 1103); settings: small-molecule microarray binding, fluorescence 635 nm; higher = more signal; further: the record names both GSK3A and GSK3B
[17] = target: Epidermal growth factor receptor (Homo sapiens) (UniProt P00533); assay: EGFR binders on small-molecule microarrays, primary screen, biochemical, small-molecule microarray, 635 nm fluorescence (AID 1104); settings: EGFR binding, higher = more signal;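 further: score merges 667 nm emission intensity with spot signal to noise over triplicate slides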
Chain of Epidermal growth factor receptor (Homo sapiens) (P00533 whole entry, looked up): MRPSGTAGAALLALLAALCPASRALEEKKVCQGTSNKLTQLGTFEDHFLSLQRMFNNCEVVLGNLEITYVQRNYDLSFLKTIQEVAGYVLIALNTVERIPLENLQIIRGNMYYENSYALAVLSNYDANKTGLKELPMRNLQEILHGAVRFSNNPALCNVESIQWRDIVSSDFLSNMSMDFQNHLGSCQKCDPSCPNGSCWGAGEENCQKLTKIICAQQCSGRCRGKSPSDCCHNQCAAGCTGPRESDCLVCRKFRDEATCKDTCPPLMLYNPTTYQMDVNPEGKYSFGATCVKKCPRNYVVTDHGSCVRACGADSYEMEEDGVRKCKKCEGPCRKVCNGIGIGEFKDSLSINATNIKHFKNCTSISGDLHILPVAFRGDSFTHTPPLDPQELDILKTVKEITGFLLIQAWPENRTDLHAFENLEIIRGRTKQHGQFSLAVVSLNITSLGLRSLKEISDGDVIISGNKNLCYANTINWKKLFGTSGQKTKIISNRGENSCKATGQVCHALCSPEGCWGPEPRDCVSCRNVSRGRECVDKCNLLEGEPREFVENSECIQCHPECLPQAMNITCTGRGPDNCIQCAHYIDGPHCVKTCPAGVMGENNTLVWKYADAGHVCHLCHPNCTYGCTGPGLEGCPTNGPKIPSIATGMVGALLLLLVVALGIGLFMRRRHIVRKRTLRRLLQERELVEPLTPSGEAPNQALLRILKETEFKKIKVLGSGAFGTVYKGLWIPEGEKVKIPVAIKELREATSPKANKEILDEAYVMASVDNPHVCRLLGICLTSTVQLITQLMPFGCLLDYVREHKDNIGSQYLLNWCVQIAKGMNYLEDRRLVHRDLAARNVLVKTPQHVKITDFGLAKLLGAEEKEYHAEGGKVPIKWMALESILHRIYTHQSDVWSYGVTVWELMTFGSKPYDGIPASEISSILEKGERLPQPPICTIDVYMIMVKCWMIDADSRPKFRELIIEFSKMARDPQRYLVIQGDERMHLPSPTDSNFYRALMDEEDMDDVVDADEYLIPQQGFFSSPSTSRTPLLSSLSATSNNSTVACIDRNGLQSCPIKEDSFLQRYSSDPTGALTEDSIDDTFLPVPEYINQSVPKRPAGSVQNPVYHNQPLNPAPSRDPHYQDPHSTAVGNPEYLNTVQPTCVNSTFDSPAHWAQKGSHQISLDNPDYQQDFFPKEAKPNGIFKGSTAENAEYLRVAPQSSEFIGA

[18] = target: Follistatin-related protein 3 (Homo sapiens) (UniProt O95633); assay: FSTL3 binders on small-molecule microarrays, primary screen, biochemical, small-molecule microarray, 635 nm fluorescence (AID 1105); settings: FSTL3 binding, higher = more signal;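 further: score merges emission near 667 nm and signal to noise per printed spot across three slides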
Chain of Follistatin-related protein 3 (Homo sapiens) (O95633 whole entry, looked up): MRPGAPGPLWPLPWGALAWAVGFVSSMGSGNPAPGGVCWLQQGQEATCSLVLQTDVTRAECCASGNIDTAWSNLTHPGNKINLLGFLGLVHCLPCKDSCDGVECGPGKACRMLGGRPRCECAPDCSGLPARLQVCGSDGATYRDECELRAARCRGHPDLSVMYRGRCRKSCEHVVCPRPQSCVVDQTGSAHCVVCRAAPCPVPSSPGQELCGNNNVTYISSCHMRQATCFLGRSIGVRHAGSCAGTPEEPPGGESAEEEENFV

[19] = target: Dickkopf-related protein 1 (Homo sapiens) (UniProt O94907); assay: DKK1 binders on small-molecule microarrays, primary screen, biochemical, small-molecule microarray, 635 nm fluorescence scan (AID 1106); settings: DKK1 binding, higher = more signal;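 further: score merges emission near 667 nm with signal to noise over three replicate slides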
Chain of Dickkopf-related protein 1 (Homo sapiens) (O94907 whole entry, looked up): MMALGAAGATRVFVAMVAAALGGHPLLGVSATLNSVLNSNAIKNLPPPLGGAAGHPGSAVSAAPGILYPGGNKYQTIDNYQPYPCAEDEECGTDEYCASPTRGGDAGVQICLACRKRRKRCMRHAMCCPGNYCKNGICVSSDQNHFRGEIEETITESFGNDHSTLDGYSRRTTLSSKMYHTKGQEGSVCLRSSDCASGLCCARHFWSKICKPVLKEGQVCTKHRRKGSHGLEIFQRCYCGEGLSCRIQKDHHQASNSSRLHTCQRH

[20] = system: Inhibin beta A chain (activin A); assay: INHBA (activin A) binders on microarrays, primary screen, biochemical, small-molecule microarray, 635 nm fluorescence scan (AID 1107); settings: small-molecule microarray binding, higher = more signal;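 further: mouse activin A protein probed at 4.33 µg/mL on printed slides; score merges bound-protein fluorescence near 667 nm with spot signal-to-noise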

Row | SMILES | composite z-score [1] | z-score [2] | z-score [3] | z-score [4] | composite z-score [5] | z-score [6] | composite z-score [7] | composite z-score [8] | composite z-score [9] | composite z-score [10] | composite z-score [11] | composite z-score [12] | composite z-score [13] | z-score [14] | composite z-score [15] | composite z-score [16] | composite z-score [17] | composite z-score [18] | composite z-score [19] | composite z-score [20]
1 | CC(=O)OC[C@H]1O[C@H](CC=NO[C@H](C)c2cn([C@H](CO)Cc3ccccc3)nn2)C=C[C@@H]1OC(C)=O | 1.34 | 1.36 (inactive) | 1.34 (inactive) | 1.4 (inactive) | 1.06 | 0.655 (inactive) | -0.0998 | 0.61 | 1 | 0.009 | 0.95 | -0.154 | -0.357 | 0.67 (inactive) | 0.945 | 0.926 | 0.569 | 0.995 | 1.43 | -0.143
2 | COC(=O)CC=C[C@@H](C)[C@@H](C=NOCC[C@@H]1C=C[C@H](OC(C)=O)[C@@H](COC(C)=O)O1)NS(=O)(=O)c1ccc(C)cc1 | 0.477 | 0.787 (inactive) | 0.466 (inactive) | -0.448 (inactive) | -0.0098 | 0.545 (inactive) | 0.135 | 0.706 | -0.213 | 0.0511 | 0.133 | -0.322 | -0.331 | -0.43 (inactive) | -0.183 | 0.328 | 0.736 | 0.0237 | 0.316 | 0.46
3 | CC(C)=CCCC(C)=CCON=C1C[C@@H](O)[C@@H](O)[C@@H]2[C@@H]3C(=O)N(C4CCCCC4)C(=O)[C@@H]3CC[C@@H]12 | 0.614 | -0.671 (inactive) | -2.8 (inactive) | -0.513 (inactive) | -0.687 | -0.257 (inactive) | -0.15 | 0.615 | -0.407 | -0.0956 | 0.511 | -0.355 | -0.858 | 0.956 (inactive) | 0.368 | -0.345 | 0.859 | 0.502 | 0.996 | 1.04
4 | COC(=O)[C@H](C)NC(=O)CCC1CC(OC(=O)NCc2cccc3ccccc23)CC2(CCCC(COC(=O)NCC(c3ccccc3)c3ccccc3)O2)O1 (stereo not given in full) | 1.48 | -0.797 (inactive) | 0.104 (inactive) | -0.691 (inactive) | 2.99 | 0.0609 (inactive) | -0.166 | 0.661 | 1.09 | -0.0509 | 0.208 | -0.0014 | -0.523 | 0.026 (inactive) | 0.715 | 1.27 | 0.702 | 0.601 | 0.386 | -0.396
5 | CCOC(=O)NN=C1C[C@@H](O)[C@@H](O)[C@@H]2[C@@H]3C(=O)N(c4cccc(Oc5ccccc5)c4)C(=O)[C@@H]3CC[C@H]12 | 0.626 | -1.57 (inactive) | -0.216 (inactive) | -0.873 (inactive) | 0.0068 | -0.998 (inactive) | -0.175 | 0.311 | 0.589 | -0.0371 | 0.424 | 0.104 | -0.566 | -0.652 (inactive) | 0.518 | 0.176 | 0.381 | 0.455 | 0.222 | 0.0233
6 | C[C@H](ON=C1[C@H]2CCn3c(=O)n(-c4ccccc4)c(=O)n3[C@H]2[C@H](O)[C@@H]2O[C@H]12)c1cn([C@H](CO)Cc2ccccc2)nn1 | 0.171 | -0.915 (inactive) | -0.348 (inactive) | -0.173 (inactive) | 0.664 | 0.547 (inactive) | -0.175 | 0.222 | 0.518 | 0.0544 | -0.0041 | -0.15 | -0.519 | -0.421 (inactive) | 0.513 | 0.266 | 0.377 | 0.659 | 0.559 | 0.437
7 | COc1cccc([C@H]2Oc3ccc(OC)cc3C(=NOC(C)CN3CCCCc4nc(C)c(C)cc43)[C@@H]2O)c1 (stereo not given in full) | 1.03 | -0.915 (inactive) | -1.19 (inactive) | -1.48 (inactive) | 1.45 | 1.25 (inactive) | 0.0344 | 0.0286 | 0.32 | 0.044 | -0.0106 | -0.151 | -0.223 | -0.49 (inactive) | 0.422 | -0.313 | 0.132 | 0.179 | 0.064 | 0.937
8 | CO[C@H]1COC(=O)CCC[C@@H](C)[C@H](OC)COC(=O)[C@@H]2CCCN2C(=O)CC=C[C@@H]1C | 1.53 | -0.671 (inactive) | 0.044 (inactive) | -0.986 (inactive) | -1.77 | -0.476 (inactive) | -0.183 | 1.82 | 0.473 | 0.0869 | 1.78 | -0.313 | -0.959 | -0.599 (inactive) | 0.269 | 0.482 | 0.802 | 1.02 | 1.16 | 1.26
9 | O=C(NN=C1C[C@@H](O)[C@@H](O)[C@@H]2[C@@H]3C(=O)N(C[C@@H]4CCCO4)C(=O)[C@@H]3CC[C@@H]12)OCc1ccccc1 | 1.04 | -1.74 (inactive) | -0.199 (inactive) | -0.655 (inactive) | -0.0366 | -0.202 (inactive) | -0.27 | 0.907 | 0.208 | -0.0947 | 0.789 | -0.32 | -0.916 | -1.03 (inactive) | 0.127 | 1.09 | 0.509 | 0.0972 | 0.486 | 0.781
10 | Cc1ccc(S(=O)(=O)N[C@@H]2COC(=O)[C@@H](C)COC(=O)CC=C[C@H]2C)cc1 | -0.496 | 1.19 (inactive) | 0.227 (inactive) | 1.02 (inactive) | -0.548 | -0.266 (inactive) | -0.183 | 0.49 | 0.702 | -0.182 | 0.154 | -0.324 | -0.352 | 0.00914 (inactive) | 0.424 | 0.513 | 0.545 | 0.66 | 0.56 | 0.13
